Bioassay records as filed in PubChem.
An excerpt weighted towards active compounds, which were near 3% of everything screened.
SENP7 block: SENP7 protease inhibitors, primary screen, biochemical, luminescence, uHTS | inhibition, % at 5 µM | recombinant SENP7, Z-RLRGG-aminoluciferin luminescence, 40 min | hit rate 1.5% among 330,000 | AID 434973, 2010;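 active = inhibition above about 50% at the single test dose, limit read from the data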
TRAIL sens C8: viability loss with TRAIL in NB7+C8 cells, primary screen, TRAIL sensitizer project, cell-based, ATPlite luminescence; inhibition (viability loss, TRAIL sensitization), % at 10 µM; hit rate 1% among 360,000; AID 624354, 2012;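 active = compounds causing at least 50% loss of cell viability in the single-dose screen, relative to plate controls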
SENP8 block-1: human SENP8 protease inhibitors, primary screen, biochemical, fluorescence, Nedd8 protein substrate, uHTS; recombinant SENP8; Sentrin-specific protease 8 (Homo sapiens), Q96LD8; AID 602440, 2012; hit rate 0.64% among 360,000; inhibition, % at 20 µM; in the data active = inhibition mostly above about 40%, no sharp cut-off; inactive = mostly below about 27%
Target sequence (Q96LD8 whole entry, looked up): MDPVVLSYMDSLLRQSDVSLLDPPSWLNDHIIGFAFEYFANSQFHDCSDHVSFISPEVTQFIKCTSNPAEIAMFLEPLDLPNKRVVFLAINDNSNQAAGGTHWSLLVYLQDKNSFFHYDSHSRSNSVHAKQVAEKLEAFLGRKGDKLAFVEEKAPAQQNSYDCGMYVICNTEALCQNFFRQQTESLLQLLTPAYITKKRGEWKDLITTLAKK
SENP6 inh: SENP6 protease inhibitors, primary screen, biochemical, luminescence, uHTS; Recombinant SENP6 catalytic domain, aminoluciferin luminescence; Sentrin-specific protease 6 (Homo sapiens), Q9GZR1; inhibition, % at 10 µM; AID 2599, 2010; hit rate 1.8% among 330,000;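 active = inhibition above about 50% at the single tested dose, limit read from the data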
PPC-1+TRAIL kill: compounds killing PPC-1 cancer cells with TRAIL present, primary screen, TRAIL potentiator project, ATPLite luminescence, uHTS. PPC-1 cells + TRAIL, ATPLite viability luminescence. AID 1443, 2008. hit rate 0.41% among 220,000. cell killing (% activity), % at 4 µM or 5 µM;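 active = cell killing above 50% in the first pass at 4 µM, then a duplicate retest at 5 µM averaging 50% or more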
SENP8 block-2: SENP8 protease inhibitors, primary screen, biochemical, luminescence | purified SENP8, Z-RLRGG-aminoluciferin cleavage | inhibition, % at 10 µM | hit rate 1.2% among 330,000 | AID 2540, 2010; in the data active = inhibition above about 50%
SENP8 conf: SENP8 protease inhibitors, retest, confirmation, biochemical, luminescence, single concentration | shares compounds with SENP7 block | Recombinant SENP8, Z-RLRGG-aminoluciferin luminescence, 60 min | inhibition, % at 12.5 µM | hit rate 40% among 6,200 | AID 488912, 2010;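 active = mean inhibition across replicates above about 50%, limit read from the data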
SENP6 conf: SENP6 protease inhibitors, confirmation, biochemical, luminescence, single concentration; inhibition, % at 12.5 µM; AID 488915, 2010; shares compounds with SENP7 block; hit rate 58% among 6,200; recombinant SENP6, Z-RLRGG-aminoluciferin luminescence
SENP7 conf: SENP7 protease inhibitors, retest, confirmation, biochemical, luminescence, single concentration; shares compounds with SENP7 block; recombinant SENP7, Z-RLRGG-aminoluciferin luminescence, 40 min; inhibition, % at 12.5 µM; hit rate 69% among 6,200
Casp3 select: caspase-3 protease inhibitors, confirmation, selectivity assay for SENP inhibitor project, biochemical, single concentration; shares compounds with SENP7 block; purified caspase-3, Z-DEVD-aminoluciferin luminescence, 60 min; inhibition, % at 12.5 µM; hit rate 60% among 6,200; AID 488918, 2010;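 active = mean inhibition above about 50%, limit read from the data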
Target sequence (P42574 28-227 limits assumed): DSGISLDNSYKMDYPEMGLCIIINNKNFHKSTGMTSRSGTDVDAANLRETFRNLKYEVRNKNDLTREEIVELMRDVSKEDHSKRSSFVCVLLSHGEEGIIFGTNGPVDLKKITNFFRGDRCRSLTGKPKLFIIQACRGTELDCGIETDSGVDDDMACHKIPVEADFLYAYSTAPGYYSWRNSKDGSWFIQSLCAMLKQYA
SENP luc ctr: luminescence interference (SENP counter-screen). Pre-incubated SENP8/Z-RLRGG-aminoluciferin, luciferase luminescence interference. inhibition, % at 12.5 µM. shares compounds with SENP7 block. hit rate 39% among 6,200. AID 488919;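 active = mean inhibition above about 50% when retested at one dose, limit read from the data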
Numbers stand for hits; i = inactive; nt = no result given.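 The calls were made as follows, unless noted: active = mean inhibition above about 50% in the one-dose retest (limit read from the data); inactive = the rest.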

SMILES	SENP7 block	TRAIL sens C8	SENP8 block-1	SENP6 inh	PPC-1+TRAIL kill	SENP8 block-2	SENP8 conf	SENP6 conf	SENP7 conf	Casp3 select	SENP luc ctr
Cc1cc(C)nc(NC(=O)/C=C/c2cccs2)c1	54	i	i	i	i	i	i	i	72	55	55
Cc1ccc(C(=O)Nc2ccc3ccccc3c2)cc1	97	83	i	91	nt	87	i	51	101	89	i
Cc1ccccc1NC(=O)Cn1c(C)nc2ccc(NC(=O)C3CC3)cc2c1=O	71	i	i	i	i	i	i	i	i	i	i
COc1ccc2c(c1)C(C)=CC(C)(C)N2S(=O)(=O)c1ccc(Br)cc1	nt	i	i	nt	i	nt	nt	nt	nt	nt	nt
O=C1NC(c2cc(Cl)cc([N+](=O)[O-])c2O)Nc2ccccc21 (stereo not given)	i	i	i	86.7	i	68.6	i	i	i	i	i
CCc1cc2c(=O)c(-c3cnn(-c4ccccc4)c3)c(C)oc2cc1OCC(=O)Nc1cccc(C)c1	i	i	i	i	i	i	nt	nt	nt	nt	nt
Cc1nn(C)c(C(=O)N/N=C/c2ccc(Br)cc2)c1Cl	i	i	i	i	i	i	nt	nt	nt	nt	nt
O=C(Nc1cccs1)Nc1ccc(Br)cc1F	i	i	i	64	i	i	i	i	61	i	i
Cc1occc1C(=O)N/N=C/c1ccc(N(C)C)cc1	97.9	i	i	96.1	i	96.4	i	100.2	103.6	99.1	98.0
O=C(NC1CCCC1)C(c1ccccc1)n1c(Cc2cc(F)cc(F)c2)nc2ccccc21 (stereo not given)	nt	i	i	nt	nt	nt	nt	nt	nt	nt	nt
Nc1nccc(-c2cc(-c3ccc(Cl)cc3Cl)no2)n1	95	69	i	95	i	92	80	87	91	76	i
O=C(CSc1ccccn1)Nc1ccc(NC(=O)CSc2ccccn2)cc1	i	i	i	i	i	i	nt	nt	nt	nt	nt
Cc1ccc(Nc2nc(Cl)c(C=O)s2)cc1Cl	87	i	i	94	i	93	69	96	85	52	i
O=C(O)c1cc(-c2ccc3ccccc3c2)nc2ccc(F)cc12	i	54	i	73	nt	66	i	i	i	i	i
Cn1ccsc1=NC(=O)c1ccc(Cl)cc1	i	i	i	i	i	i	nt	nt	nt	nt	nt
Cc1cccc(/C=N\Nc2cn[nH]c(=O)c2Cl)c1	71	i	i	76	i	55	71	67	88	76	i
Cc1ccc(C(=S)N2CCN(Cc3ccccc3)CC2)s1	i	i	i	i	i	i	nt	nt	nt	nt	nt
COc1ccccc1C(=O)NC(=O)CSc1ccc(C)c(C)c1	i	i	i	i	nt	i	nt	nt	nt	nt	nt
O=C(CCN1CCN(c2ccccc2)CC1)N/N=C/c1ccccc1OC(F)F	i	i	i	i	i	i	nt	nt	nt	nt	nt
COc1ccc(S(=O)(=O)CCC(=O)Nc2cccc(OC)c2)cc1	i	nt	nt	i	i	i	nt	nt	nt	nt	nt
Cc1cccc(-c2noc(C3CCCCC3)n2)c1	i	i	i	63	i	i	i	i	75	i	i
Cc1ccc(C(=O)Nc2ccc3c(c2)OCCO3)cc1	82	84	i	73	nt	72	i	76	94	87	79
Cc1cc(C)nc(N/N=C/c2ccccc2Cl)n1	i	i	i	i	i	i	nt	nt	nt	nt	nt
